In PubChem BioAssay AID624331 (National Center for Advancing Translational Sciences (NCATS), 2012):
Records with an inconclusive call do not appear. Entries that show only a call come without a potency. The source made the active and inactive calls. The call rests on the fitted dose curve; in most records, active means well fitted activation curve with a large enough effect; inconclusive means small, poorly fitted or top-dose-only effect; inactive means no such curve, though single readings can be large or run the other way.

Assay: qHTS assay for re-activators of p53 using a Luc reporter: Hit Validation with no p53 Expressed
In short: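 Counter-screen of primary hits in a cell line not transfected with p53, in Opti-MEM with 10% FBS; compounds at several concentrations (10 mM stock, 1:5; top 46.1 µM in well), 24 h at 37 deg C, 5% CO2. Luminescence read after 10 min with Amplite reagent.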
Potency means the concentration at half of the fitted maximal effect.

| SMILES | Potency |
| --- | --- |
| OC1(C2(O)CC(c3ccccc3)ON2)CCCCC1 (configuration not stated) | inactive |
| CCCN1CCC(=NNC(=O)CSc2cc(C)c(Br)cc2C)CC1 | inactive |
| Clc1ccc(-c2nnc(SCc3ccon3)o2)c(Cl)c1 | 1840 nM (active) |
| Fc1ccccc1OCCSc1nnnn1-c1ccccc1 | inactive |
| N#CC(Cc1ccccc1)(Cc1ccccc1)C(=O)NN | 29100 nM (active) |
| O=C(N/N=C\c1cccc(Cl)c1)c1n[nH]c2c1CCCC2 | inactive |
| COc1ccc(N2CCN(C(=O)COC(=O)c3ccc(OC(F)F)cc3)CC2)cc1 | inactive |
| NC(=O)c1cc2ccc(O)cc2oc1=Nc1ccccc1 | inactive |
| CCOC(=O)CC(=O)Nc1ccc(C(=O)OCC)cc1 | inactive |
| CCCOc1ccc(-c2cc3onc(-c4ccccc4)c3c(=O)n2C)cc1 | inactive |
| Cc1ccsc1/C=C1\CCc2ccccc2C1=O | inactive |
| COc1ccccc1C(=O)CC(=O)c1ccccc1 | inactive |
| O=C(Nc1nnc(-c2ccccc2F)s1)C1CCN(S(=O)(=O)c2ccc(Cl)cc2)CC1 | inactive |
| CN1C(=O)C2(OCC(CO)([N+](=O)[O-])CO2)c2ccccc21 (configuration not stated) | inactive |
| COc1ccccc1-c1cc(C(=O)Nc2cc(C)on2)no1 | inactive |
| CC(C)(C)NC(=O)CSC(=Nc1ccccc1F)NC#N | inactive |
| Nc1nonc1-n1nnc(C(=O)N/N=C/c2cc(Br)ccc2O)c1CSC1=NCCS1 | inactive |
| CSCCC(NC(=O)c1ccc(Cl)cc1Cl)C(=O)N1CC(C)OC(C)C1 (configuration not stated) | inactive |
| O=c1cc(-c2ccc3c(c2)OCCO3)oc2ccc(Cl)cc12 | inactive |
| CN(Cc1ccccc1)C(=O)CNC(=O)Cn1cnc2ccccc2c1=O | inactive |
| CCOc1ccc(C(O)Cc2nc3ccccc3n2C)cc1 (configuration not stated) | inactive |
| CCOC(=O)C1=C(C)Nc2ncnn2C1c1c[nH]c2ccccc12 (configuration not stated) | inactive |
| Clc1cccc(Cl)c1CSc1nnc2ccccn12 | inactive |
| O=[N+]([O-])c1ccc(/C=N/NC(=S)Nc2ccccc2F)o1 | inactive |
| COc1cc(/C=N/Nc2nc3ccccc3s2)ccc1OC(=O)c1ccccc1F | inactive |
| Cc1c(/C(O)=C2/C(=O)C(=O)N(Cc3cccnc3)C2c2cccs2)cnn1-c1ccccc1 (configuration not stated) | inactive |

| SMILES | Potency |
| --- | --- |
| COc1ccc(-c2csc(NCc3ccco3)n2)cc1C | inactive |
| C(=C\c1nc(-c2ccccc2)no1)/c1ccccc1 | inactive |
| COc1cc(CN2CCCCC2C(=O)Nc2ccc(Oc3ccccc3)nc2)ccc1O (configuration not stated) | inactive |
| O=C(N/N=C/c1cccs1)c1n[nH]c2c1CCC2 | inactive |
| CN(C(=O)NC(=O)C1=C(N2CCOCC2)/C(=C/c2ccccc2)CC1)S(C)(=O)=O | inactive |
| CC(=O)N1CCN(C(=O)COC(=O)COc2c(C)cc(C)cc2C)CC1 | inactive |
| O=C(Nc1ccc(N2CCCCCC2)cc1)c1ccc[nH]1 | 1840 nM (active) |
| CNc1nnc(SCC(=O)c2cc(C)n(C3CC3)c2C)s1 | inactive |
| C/C(=C\C(=O)c1ccccc1)Nc1ccc2c(c1)OCO2 | inactive |
| O=C(CC(Nc1ccc(F)cc1)C(=O)OCC(=O)c1cccs1)c1ccccc1 (configuration not stated) | inactive |
| O=C(Nc1ccccc1Br)c1ccc(OC(=S)N2CCOCC2)cc1 | inactive |
| Cn1c(=NC(=O)c2ccco2)sc2cccc(F)c21 | inactive |
| O=C(Nc1cccc(O)c1)C(=O)Nc1ccccn1 | inactive |
| COc1ccc2cc3c(N)nn(C(=O)c4ccc(Cl)c([N+](=O)[O-])c4)c3nc2c1 | inactive |
| C/C(=N\NC(=O)c1cccc(Br)c1)c1ccccn1 | inactive |
| Oc1ccccc1-c1cc(-c2ccccc2)n[nH]1 | inactive |
| COc1ccc(CC(=O)Nc2ccc(C(=O)Nc3ccccc3C(=O)O)cc2)cc1OC | inactive |
| CCc1ccc2[nH]c(=O)c(CN(CCN(CC)CC)C(=O)NC3CCCCC3)cc2c1 | inactive |
| CCc1nnc(NC(=O)CCC(=O)Nc2ccccc2)s1 | inactive |
| CC1CCCC(C)N1C(=O)CSc1nnc(-c2cccs2)o1 (configuration not stated) | inactive |
| O=C(CCS(=O)(=O)c1ccccc1)Nc1ccc(-c2nc3ccccc3s2)cc1 | inactive |
| O=C1CCCC(O)=C1N=Nc1c(Cl)cc(Cl)cc1Cl | inactive |
| Cc1ccc(C(=O)Nc2ncc3c(n2)CC(c2ccco2)CC3=O)cc1 (configuration not stated) | inactive |
| N#Cc1ccccc1NC(=O)c1cccc(COc2ccc(Cl)cc2Cl)c1 | 116 nM (active) |
| Cc1ccc2cc(CCNC(=O)c3ccco3)c(=O)[nH]c2c1C | inactive |
| COc1ccc(N2COC3c4cccc5cccc(c45)C32)cc1 (configuration not stated) | inactive |
